# Many of the other results were omitted from the sample, so hits are more common in it than they were.
# CD40 NFkB inh: CD40 pathway inhibition in BL2 cells; BL2 NF-kB luciferase reporter, CD40L-induced, 4 h; inhibition, % at 10 µM; actives 0.94% (n = 83,000); AID 1053188;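 active means mean inhibition of at least 50% with a set share of replicates also reaching that level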;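 further: 0% = neutral control wells and 100% = IKK inhibitor VII at 50 µM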
# Starred values were filed as active, the others as inactive; ! = a repeat was not active; [ ] = remark or other dose.
SMILES,CD40 NFkB inh
CC(=O)N1C[C@@H]2C(c3ccc(Br)cc3)[C@H](C1)N2S(C)(=O)=O (stereo partly specified),0.2
N#C[C@H]1[C@H](c2ccc(C#Cc3cccc(F)c3)cc2)[C@@H](CO)N1C(=O)C1CC1,36.6
CCOC(=O)c1cccc(NC(=S)NCc2ccc(C)cc2)c1,6.2
COc1cccc(CN2C[C@@H]3N[C@H](C2)C3c2ccc(-c3ccncc3)cc2)c1 (stereo partly specified),1.5[25 µM]
C[C@@H]1CCCCO[C@H](CN(C)Cc2ccc(C(F)(F)F)cc2)[C@H](C)CN([C@@H](C)CO)C(=O)c2cc(NC(=O)Nc3cccc4ccccc34)ccc2O1,14.7[25 µM]
CCCNC(=O)NC[C@H]1[C@H](c2ccc(C3=CCCC3)cc2)[C@@H](CO)N1C(C)=O,1.5
COc1ccc(-c2ccc3c(c2)[C@H]2[C@H](CCN2C(=O)C2CCOCC2)[C@@H](CO)N3C)cc1,-5.3[25 µM]
CCS(=O)(=O)N1Cc2ccccc2CC1C(=O)OCC(=O)Nc1ccc(C)cc1 (stereo unspecified),-12.0
C[C@H]1C[C@H]2[C@@H]3CCC4=CC(=O)C=C[C@]4(C)[C@@]3(Cl)[C@@H](O)C[C@]2(C)[C@@]1(O)C(=O)CO,29.5
CC(=O)Cn1ncc(Br)c(Br)c1=O,99.5*
CCCC(=O)Nc1ccc2c(c1)OC[C@H](C)N(CC1CCOCC1)C[C@H](C)[C@@H](OC)CN(C)C2=O,5.1[25 µM]
COc1ccc(-c2cnc3n2CCCCC3)cc1,2.0
N#C[C@@H]1[C@@H](c2ccc(/C=C/c3ccccc3)cc2)[C@@H](CO)N1C(=O)Cc1ccccn1,-30.4[25 µM]
COc1cccc(S(=O)(=O)N2C[C@@H]3N[C@H](C2)C3c2ccc(/C=C/c3ccccc3)cc2)c1 (stereo partly specified),45.6*!
Cn1cnc([N+](=O)[O-])c1Sc1ccncn1,4.7
N#Cc1cccc(-c2ccc([C@@H]3[C@H]4CN(C(=O)Nc5cccc(F)c5)CCCCN4[C@H]3CO)cc2)c1,17.6[25 µM]
N#C[C@H]1[C@@H](c2ccc(C3=CCCC3)cc2)[C@H](CO)N1C(=O)NC1CCCCC1,1.6[25 µM]
COc1ccc(C)cc1NS(=O)(=O)c1ccc(Cl)nc1,9.7
C[C@@H]1CCCCO[C@H](CN(C)C(=O)CCCN(C)C)[C@@H](C)CN([C@H](C)CO)C(=O)c2cc(NS(=O)(=O)c3ccc(Cl)cc3)ccc2O1,-7.9[25 µM]
CCCNC(=O)NC[C@H]1[C@@H](c2ccc(C3=CCCC3)cc2)[C@H](CO)N1C(C)=O,-3.7
O=C(NCCNc1ccnc2cc(Cl)ccc12)c1ccccc1F,37.4*
O=C(COc1ccccc1)OCC(=O)c1ccc(S(=O)(=O)N2CCCCC2)cc1,10.9
O=C(Cn1nc(C(=O)O)c2ccccc2c1=O)Nc1ccc(Cl)c(S(=O)(=O)N2CCOCC2)c1,4.6
C[C@@H]1CCCCO[C@@H](CN(C)C(=O)C2CCCCC2)[C@@H](C)CN([C@H](C)CO)C(=O)c2cc(NS(=O)(=O)c3ccccc3)ccc2O1,66.6*[25 µM]
CCCC(=O)O[C@]1(C(=O)CCl)[C@@H](C)C[C@H]2[C@@H]3CCC4=CC(=O)C=C[C@]4(C)[C@@]3(F)C(=O)C[C@@]21C,41.9
SMILES,CD40 NFkB inh
O=S(=O)(Nc1ccccc1)c1ccc(S(=O)(=O)N2CCCC2)cc1,1.9
COCCNC(=O)[C@@H]1[C@@H](CO)[C@@H]2Cn3c(ccc(-c4ccccc4F)c3=O)[C@@H]2N1C(=O)C1CCC1,-0.9[25 µM]
N#C[C@@H]1[C@H](c2ccccc2C2=CCCCC2)[C@H](CO)N1C(=O)NC1CCCCC1,-12.0
CC(=O)N(C)C[C@H]1Oc2ncccc2C(=O)N(C)C[C@H]1C,4.2
C[C@@H]1CN([C@@H](C)CO)C(=O)CCCn2cc(nn2)CO[C@H]1CN(C)Cc1ccc(-c2ccccc2)cc1,-4.7
CS(=O)(=O)N1[C@H](CO)[C@H](c2ccccc2-c2ccc(F)cc2)[C@@H]1C#N,-10.9[25 µM]
NCC[C@H]1CC[C@H](NS(=O)(=O)c2ccc(Cl)cc2)[C@H](CO)O1,-1.8[25 µM]
C[C@@H]1CN([C@H](C)CO)C(=O)c2c(c3ccccc3n2C)-c2ccccc2CO[C@@H]1CN(C)Cc1cccc(C(F)(F)F)c1,37.4[25 µM]
FC(F)(F)c1ccc(Nc2nnnc3ccccc23)cc1,-19.8
C[C@@H]1CCn2cc(nn2)COC[C@H](c2ccccc2)NC1=O,7.4[25 µM]
O=C1C[C@H](c2ccccc2)C(=O)N[C@@H](c2ccccc2)C/C=C\C[C@@H](c2ccccc2)N1,59.9*[25 µM]
COc1ccc(C(=O)Nc2ccc(NC(C)=O)cc2)cc1S(=O)(=O)N1CCCC1,-0.8
Fc1ccc(NC2=NCCCCC2)cc1,8.1
C[C@@H]1CN([C@H](C)CO)C(=O)Cc2cc(NC(=O)Nc3ccc(C(F)(F)F)cc3)ccc2O[C@@H]1CN(C)CC1CCCCC1,32.1
N#C[C@H]1[C@@H](c2ccc(C#Cc3cccc(F)c3)cc2)[C@H](CO)N1C(=O)C1CCCC1,-6.0
Cc1ccc(-c2ccc(C3[C@@H]4CN(Cc5cccc(F)c5)C[C@H]3N4)cc2)cc1 (stereo partly specified),61.9*
COc1ccc(C#Cc2ccc3c(c2)O[C@H](CN(C)C(=O)CN2CCOCC2)[C@@H](C)CN([C@H](C)CO)S3(=O)=O)cc1,-2.9[25 µM]
O=C(NC[C@@H]1[C@@H](c2ccccc2)[C@@H](CO)N1Cc1cccnc1)C1CCCC1,2.8
CN1C(=O)c2cc(NC(=O)c3cnccn3)ccc2OC[C@H]2O[C@H](CC(=O)NCC3CC3)CC[C@@H]21,-2.9
CN(C)CCCNC(=O)C[C@@H]1CC[C@@H]2[C@H](COC[C@@H](O)CN2CC2CCCC2)O1,-3.4
COc1ccc(C(=O)Nc2ccc3ccccc3n2)c(OC)c1OC,51.4*
C[C@@H]1CN([C@H](C)CO)C(=O)c2cc(NC(=O)Nc3cccc4ccccc34)ccc2O[C@@H](C)CCCCO[C@H]1CN(C)Cc1ccc(C(F)(F)F)cc1,48.8*[25 µM]
CCC(=O)O[C@]1(C(=O)CCl)[C@@H](C)C[C@H]2[C@@H]3CCC4=CC(=O)C=C[C@]4(C)[C@@]3(F)[C@@H](O)C[C@@]21C,44.8*
COc1ccc(S(=O)(=O)N2CC[C@@H]3[C@H](CO)Nc4ccc(-c5ccccc5F)cc4[C@@H]32)cc1,-8.5[25 µM]
COc1ccc2c3c(n(C)c2c1)[C@@H](CO)N(C(=O)c1ccc(F)cc1)CC31CN(CC2CCOCC2)C1,-1.2[25 µM]
Nc1ccc(-c2cccc3c(=O)cc(N4CCOCC4)oc23)cc1,57.5*[25 µM]
O=C1c2cccc3c([N+](=O)[O-])ccc(c23)C(=O)N1Cc1cccnc1,83.6*
CC1(C(=O)Nc2ccccc2Br)CCN1C(=O)Cc1ccc(Cl)cc1Cl (stereo unspecified),0.8
COc1ccc(NC(=O)N(C)C[C@@H]2OCCCC[C@@H](C)Oc3ccc(NS(=O)(=O)c4ccc(Cl)cc4)cc3C(=O)N([C@H](C)CO)C[C@@H]2C)cc1,-7.0
O=C1C[C@@H](c2ccccc2)C(=O)N[C@H](c2ccccc2)C/C=C\C[C@H](c2ccccc2)N1,4.8[25 µM]
